For seven compounds, outcome results are on record in PubChem BioAssay (EPA / NIEHS).

Results filed as inconclusive are left out. Activity calls are given as the source filed them. How the source made its calls, unless noted: active means hit-call score of the fitted dose curve at least 0.9, where 1 is the maximum; inconclusive means response in the unintended direction; inactive means score below 0.9. Starred links: 1 amine or outer side, 2 acyl side, 3 side chain; linkers in the order of their positions; H or OH if unused. Positions of bridges follow the written chain, without caps; N, C: chain ends. Non-standard residues stand in square brackets, D forms with d. Residues, ends and D or L forms follow the SMILES beside them. Adda = CO[C@@H](Cc1ccccc1)[C@@H](C)/C=C(C)/C=C/[C@H](N[*:1])[C@H](C)C(=O)[*:2]; dAsp(3S-Me) = C[C@H](C(=O)[*:3])[C@@H](N[*:1])C(=O)[*:2]; d(γGlu) = O=C(O)[C@@H](CCC(=O)[*:2])N[*:1]; NMeDha = C=C(NC)C(=O)O

A short description of test [1]: CCTE_Harrill_HTTr_Apoptosis_PRF_DMEM_12hr: (Pilot) CCTE's 12-hour Apoptosis Assessment for the High-Throughput Transcriptomics (HTTr) Platform, in MCF-7 cells cultured in phenol red-free DMEM + 10% charcoal-stripped fetal bovine serum, Harrill Lab (AID 2283985; active means hit-call score of the fitted dose curve at least 0.9, where 1 is the maximum; inactive means score below 0.9). A digest of the protocol: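 MCF-7 cells in phenol red-free DMEM with 10% charcoal-stripped FBS, eight-point dilution series, 12 h exposure. Caspase-3/7 activation imaged by high content imaging with CellEvent Green reagent; bidirectional fit vs DMSO.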

The target in test [2] is Thyroid hormone receptor alpha (Rattus norvegicus) + Thyroid hormone receptor beta (Rattus norvegicus) (UniProt P18113+P63059). Put plainly: TOX21_TR_LUC_GH3_Antagonist_Followup: Tox21 GH3 Thyroid Hormone Receptor Antagonism Luciferase Follow-Up Assay (AID 2283942). A digest of the protocol:
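Confirmatory qHTS, antagonist mode: T3 (1.0 nM final) + test cpd, 15 conc, 92 uM–5nM final, GH3 rat pituitary line, 24 h, 37C. Luc reporter, RLU vs DMSO.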

For test [3], the target named is THRA (gene 7067) (UniProt P10827). Briefly: TOX21_TRA_COA_Antagonist_Followup_ratio: Tox21 Thyroid Hormone Receptor alpha Antagonism through Coactivator Recruitment Follow-Up Assay, Ratio (AID 2283953). In outline:
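520:495 nm emission ratio (excitation 340 nm) reports fluorescein-SRC-2 peptide recruitment to GST-TRα LBD by TR-FRET with Tb anti-GST antibody. Values were normalized to DMSO (0%) and T3 control wells (100%); loss of signal indicated antagonism.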

Test [4] deals with Retinoic acid receptor RXR-alpha (Homo sapiens) (UniProt P19793). Put plainly: TOX21_TR_RXR_BLA_Antagonist_Followup_ratio: Tox21 Thyroid Hormone Receptor beta Retinoid X Receptor alpha (RXRa) Antagonism Beta-lactamase (BLA) Follow-Up Assay, Ratio (AID 2283972). In outline: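 HEK293T RXRa-bla, 2% charcoal-stripped FBS medium, 16 h compound exposure at 37C, qHTS 11 conc x3. CCF4 FRET ratio ch2/ch1 (460:530), DMSO = baseline, loss-of-signal fit.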
Chain of Retinoic acid receptor RXR-alpha (Homo sapiens) (P19793 whole entry, looked up): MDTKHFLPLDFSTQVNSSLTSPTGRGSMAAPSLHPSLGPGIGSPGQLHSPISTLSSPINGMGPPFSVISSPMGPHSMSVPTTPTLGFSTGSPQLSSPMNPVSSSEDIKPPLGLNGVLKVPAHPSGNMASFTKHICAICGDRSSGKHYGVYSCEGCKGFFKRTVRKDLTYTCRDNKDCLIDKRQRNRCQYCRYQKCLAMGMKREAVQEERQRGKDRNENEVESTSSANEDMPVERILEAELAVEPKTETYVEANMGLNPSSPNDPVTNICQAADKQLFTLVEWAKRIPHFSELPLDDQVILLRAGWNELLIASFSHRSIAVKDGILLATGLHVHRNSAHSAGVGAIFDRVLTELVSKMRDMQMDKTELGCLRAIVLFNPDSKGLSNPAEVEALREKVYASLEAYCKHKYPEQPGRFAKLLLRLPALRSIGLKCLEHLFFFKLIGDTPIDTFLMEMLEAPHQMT

For test [5], the target named is THRA (gene 7067) (UniProt P10827). Briefly: TOX21_TRA_COA_Agonist_Followup_ratio: Tox21 Thyroid Hormone Receptor alpha Agonism through Coactivator Recruitment Follow-Up Assay, Ratio (AID 2283948; active means hit-call score of the fitted dose curve at least 0.9, where 1 is the maximum; inactive means score below 0.9). A digest of the protocol:
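Follow-up specificity assay in which TRα ligand-binding domain, expressed as a GST fusion, recruits a fluorescein-labelled SRC-2 peptide. Energy transfer from a terbium anti-GST antibody gives the acceptor/donor ratio, fitted upward relative to DMSO.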

The target in test [6] is THRB (gene 7068) (UniProt P10828). Put plainly: TOX21_TRB_BLA_Agonist_Followup_ratio: Tox21 Thyroid Hormone Receptor beta Agonism Beta-lactamase (BLA) Follow-Up Assay, Ratio (AID 2283954). In outline: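 Human TRβ LBD–GAL4 DBD fusion in GeneBLAzer UAS-bla HEK293T cells; 11 concentrations in triplicate, 18 h at 37°C/5% CO2, T3 as agonist control. CCF4-AM substrate 2 h at room temperature; 460:530 nm ratio fitted for gain of signal versus DMSO.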
Chain of THRB (gene 7068) (P10828 whole entry, looked up, the tested form may be a part): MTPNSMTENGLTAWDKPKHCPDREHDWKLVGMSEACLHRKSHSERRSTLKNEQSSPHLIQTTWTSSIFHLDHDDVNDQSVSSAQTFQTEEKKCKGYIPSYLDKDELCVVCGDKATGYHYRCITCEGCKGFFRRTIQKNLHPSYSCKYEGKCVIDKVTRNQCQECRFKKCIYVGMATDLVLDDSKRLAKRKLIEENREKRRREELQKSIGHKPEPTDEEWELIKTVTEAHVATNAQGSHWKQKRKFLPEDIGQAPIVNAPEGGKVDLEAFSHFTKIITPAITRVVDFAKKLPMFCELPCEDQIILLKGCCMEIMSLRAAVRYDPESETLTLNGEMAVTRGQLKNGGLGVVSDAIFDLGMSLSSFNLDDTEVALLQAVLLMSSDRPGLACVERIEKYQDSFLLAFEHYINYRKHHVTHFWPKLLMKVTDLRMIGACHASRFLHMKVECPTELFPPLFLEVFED

Test [7] has the same target. Put plainly: TOX21_TRB_COA_Agonist_Followup_ratio: Tox21 Thyroid Hormone Receptor beta Agonism through Coactivator Recruitment Follow-Up Assay, Ratio (AID 2283963; active means hit-call score of the fitted dose curve at least 0.9, where 1 is the maximum; inactive means score below 0.9). In outline:
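Agonism is measured as coactivator recruitment in a purified-protein TR-FRET format, using GST-TRβ LBD at 5.0 nM, fluorescein-SRC-2 peptide at 200 nM and Tb-labeled anti-GST antibody at 2 nM. Values are 520:495 nm ratios relative to DMSO (0%) and T3 (100%).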

In test [8] the target is Retinoic acid receptor RXR-alpha (Homo sapiens) (UniProt P19793). Put plainly: TOX21_TR_RXR_BLA_Agonist_Followup_ratio: Tox21 Thyroid Hormone Receptor beta Retinoid X Receptor alpha (RXRa) Agonism Beta-lactamase (BLA) Follow-Up Assay, Ratio (AID 2283968). In outline: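 RXRa-UAS-bla HEK293T cells, 5 h attachment at 37C/5% CO2, then 11 concentrations in triplicate for 16 h; 9-cis retinoic acid positive control. FRET-B/GCCF4-AM substrate 2 h at room temperature; 460:530 nm ratio, fitted for gain versus DMSO.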

Test [9] is described as follows: CCTE_Harrill_HTTr_Viability_MCF7: CCTE's 6-hour Cell Viability Assessment for the High-Throughput Transcriptomics (HTTr) Platform, in MCF-7 cells cultured in DMEM + 10% fetal bovine serum, Harrill Lab (AID 2284010; active means hit-call score of the fitted dose curve at least 0.9, where 1 is the maximum; inactive means score below 0.9). In outline: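 MCF-7 cells in DMEM + 10% FBS, 384-well, exposed 6 h to an eight-point dilution series. Membrane integrity scored by high-content imaging of propidium iodide exclusion; bidirectional fit versus DMSO.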

Test [10] can be described thus: CCTE_Harrill_HTTr_Apoptosis_MCF7: CCTE's 6-hour Apoptosis Assessment for the High-Throughput Transcriptomics (HTTr) Platform, in MCF-7 cells cultured in DMEM + 10% fetal bovine serum, Harrill Lab (AID 2284011; active means hit-call score of the fitted dose curve at least 0.9, where 1 is the maximum; inactive means score below 0.9). A digest of the protocol:
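MCF-7 (DMEM + 10% FBS), 384-well; 8-pt dilution series, 6 h chemical exposure; caspase-3/7 activation via CellEvent Caspase 3/7 Green, HCI; bidirectional fit vs DMSO.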

Test [11] can be described thus: TOX21_TRB_BLA_Agonist_Followup_viability: Viability Assessment in the Tox21 Thyroid Hormone Receptor beta Agonism Beta-lactamase (BLA) Follow-Up Assay (AID 2283956). In outline: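 TRb-bla HEK293T cells (GAL4-DBD/human TRb LBD) in 2% charcoal-stripped FBS medium were exposed 18 h at 37C to 11 concentrations in triplicate. CellTiter-Glo ATP luminescence was read after 30 min at room temperature, with bidirectional fitting against DMSO.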

Test [12] is described as follows: CCTE_Harrill_HTTr_CellCount_MCF7: CCTE's Cell Proliferation Assessment for the High-Throughput Transcriptomics (HTTr) Platform, Harrill Lab (AID 2284012).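 Further: cells exposed to compound for six hours; intended direction is loss of nuclei count meaning fewer cells.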 In outline:
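MCF7 cells exposed 6 hours to an eight-point dilution series; Hoechst-stained nuclei counted by high-content imaging. Bidirectional curve fitting against DMSO baseline.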

Chain of THRA (gene 7067) (P10827 whole entry, looked up, the tested form may be a part): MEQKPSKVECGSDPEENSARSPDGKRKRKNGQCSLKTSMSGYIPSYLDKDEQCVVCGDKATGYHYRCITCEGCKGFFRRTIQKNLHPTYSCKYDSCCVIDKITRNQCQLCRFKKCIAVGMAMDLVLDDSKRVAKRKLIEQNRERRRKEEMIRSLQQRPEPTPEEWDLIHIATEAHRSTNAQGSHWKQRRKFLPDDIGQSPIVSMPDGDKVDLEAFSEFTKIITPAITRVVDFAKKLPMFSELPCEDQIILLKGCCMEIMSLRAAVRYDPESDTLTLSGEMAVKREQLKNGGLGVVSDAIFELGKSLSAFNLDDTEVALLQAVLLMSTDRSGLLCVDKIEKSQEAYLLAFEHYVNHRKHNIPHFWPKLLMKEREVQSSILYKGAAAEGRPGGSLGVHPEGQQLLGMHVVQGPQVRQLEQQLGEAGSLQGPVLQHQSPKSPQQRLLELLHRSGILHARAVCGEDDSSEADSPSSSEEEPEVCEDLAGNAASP

With `CC1(C)NC(=O)N(c2ccc([N+](=O)[O-])c(C(F)(F)F)c2)C1=O`, in [1], the outcome was inactive.

Consider `CC[n+]1ccccc1`, for which the result in test [2], in [3] and in test [4] was inactive.

For `CCn1cc[n+](C)c1`, the outcome in test [5], in test [6], in test [7] and in test [8] was inactive.

`[Cl-].[Cl-].[Cl-].[Pr+3]`: the result in test [9] and in test [10] was inactive.

Turning to `CC1=C(/C=C/C(C)=C/C=C/C(C)=C\C(=O)O)C(C)(C)CCC1`, the call in [11] was inactive.

Take `Nc1ccc(S(N)(=O)=O)cc1`: the outcome in test [11] was inactive.

On to `C=C1C(=O)N[C@H](C)C(=O)N[C@H](CC(C)C)C(=O)N[C@@H](C(=O)O)[C@H](C)C(=O)N[C@@H](CCCN=C(N)N)C(=O)N[C@@H](/C=C/C(C)=C/[C@H](C)[C@H](Cc2ccccc2)OC)[C@H](C)C(=O)N[C@@H](C(=O)O)CCC(=O)N1C` (R[Adda][d(γGlu)][NMeDha][dA][dL][dAsp(3S-Me)]-OH; lactam N-7), for which the result in test [9], in test [10] and in [12] was inactive.
